Compound activity as filed in PubChem.
NPC1 prom act = NPC1 promoter activation. Huh7 NPC1 promoter luciferase reporter, 24 h. Potency, µM (series often up to 9.22 µM), without a hit: at the top dose activation, usual class: activators. hit rate 2.4% among 320,000; further: % of control where 0% means no effect; nearly all actives have a fitted effect of over 60% in size
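Luminescence from an NPC1 promoter-driven luciferase reporter in stably transfected Huh7 cells was measured after 24 h compound treatment at 37 °C, followed by 10 min ambient incubation with luciferase detection reagent.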
FLuc counter = firefly luciferase modulation, counter-screen for miR-21 project. purified FLuc, Km substrates, luminescence inhibition. Potency, µM (doses to about 57.5 µM), for inactives: at the highest dose activity change, negative = inhibition, most hits filed as inhibitors. hit rate 6.9% among 360,000. AID 588342;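 further: plate controls were vehicle for no effect and reference inhibitor for full effect; nearly all actives have a fitted effect of over 55% in size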
Target sequence (P08659 whole entry, looked up): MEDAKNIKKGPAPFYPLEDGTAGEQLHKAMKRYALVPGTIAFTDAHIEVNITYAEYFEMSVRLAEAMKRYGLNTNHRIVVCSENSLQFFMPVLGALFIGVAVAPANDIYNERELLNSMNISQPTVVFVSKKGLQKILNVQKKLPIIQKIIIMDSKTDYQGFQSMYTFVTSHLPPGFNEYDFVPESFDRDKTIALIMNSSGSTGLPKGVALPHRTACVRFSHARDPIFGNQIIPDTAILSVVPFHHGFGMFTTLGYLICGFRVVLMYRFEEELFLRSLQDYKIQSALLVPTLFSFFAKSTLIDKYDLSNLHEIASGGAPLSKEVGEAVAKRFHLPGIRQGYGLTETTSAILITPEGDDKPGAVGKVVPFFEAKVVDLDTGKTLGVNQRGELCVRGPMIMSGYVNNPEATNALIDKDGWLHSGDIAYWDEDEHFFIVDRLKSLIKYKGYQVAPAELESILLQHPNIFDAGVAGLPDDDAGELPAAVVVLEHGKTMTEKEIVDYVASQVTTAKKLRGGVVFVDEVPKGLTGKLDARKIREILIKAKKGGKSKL
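Purified P. pyralis luciferase (10nM final) with 10uM D-luciferin and 10uM ATP (Km levels) in 50mM Tris acetate pH 7.5, 10mM Mg acetate, 0.01% Tween-20, 0.05% BSA; qHTS 6-point titration, ~60 µM downward; luminescence read.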
ELG1 genotoxic = genotoxicity induction in ELG1-luciferase HEK293T cells; hit rate 1.3% among 330,000; AID 504466; Potency, µM (titrated, usually from 46 µM), inactives show at the top dose activity change, positive = activation, most hits filed as activators; HEK293T ELG1-luciferase reporter, luminescence, 16 h; further: % of control where 0% means no effect; nearly all actives have a fitted effect of over 60% in size
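HEK293T cells expressing luciferase-tagged ELG1 were exposed to compound or DMSO vehicle for 16 hr at 37 °C and 5% CO2. Luciferase activity was then measured with ONE-Glo after 30 min at room temperature.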
SMN2 splice up = SMN2 splice variant enhancement; HEK293 SMN2-luciferase splicing reporter, luminescence, 30-36 h; Potency, µM (titrated, usually from 46.1 µM), for the others: top-dose activity change, positive = activation, most hits filed as activators; hit rate 2.8% among 210,000; AID 1458; further: % of control where 0% means no effect; nearly all actives have a fitted effect of over 55% in size
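qHTS luciferase splicing reporter: luminescence rises when SMN2 exon 7 is included in transfected HEK293 cells. Compound exposure lasted 30-36 h at 37C, with 4.5 mM final sodium butyrate as control, followed by a ONE-Glo read.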
ELG1 DNA repair = ELG1-dependent DNA repair inhibition; HEK293T ELG1-luciferase reporter, luminescence, 16 h; DNA damage induced by 5-fluorouridine; Potency, µM (highest dose often 46.1 µM), for inactives: at the top dose activity change, negative = inhibition, most hits filed as inhibitors; hit rate 2.3% among 330,000; further: on the % scale 0 is the no-effect control and ±100 the full control effect; nearly all actives have a fitted effect of over 55% in size
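Reporter activity after DNA damage by 5-fluorouridine is monitored. Compound-treated cells incubate 16 hr at 37 °C, then ONE-Glo is added for 30 min before luminescence reading.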
Rab9 promoter act = activators of Rab9 promoter; Huh7 Rab9 promoter-luciferase reporter, luminescence, 24 h; Potency, µM (top dose mostly 9.22 µM), without a hit: at the top dose activation, negative = inhibition, actives largely listed as activators; hit rate 2.8% among 320,000; AID 485297; further: % of control where 0% means no effect; nearly all actives have a fitted effect of over 60% in size
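Luciferase signal after 10 min detection reagent at ambient indicates Rab9 promoter upregulation; stably transfected Huh7 cells were treated 24 h with compound in DMSO at 37 °C, 5% CO2.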
* marks the source's active call; other numbers are inactive results; ? = inconclusive; . = no result given; [ ] = remark or other dose. Sampled rows, rich in hits. Any-hit rate of the full collection: about 9.4%. The call rests on the fitted dose curve; in most records, active means well fitted curve in the direction sought with a large enough effect; inconclusive means small, poorly fitted or top-dose-only effect, or another doubt; inactive means no such curve, though single readings can be large; an effect the other way counts as inactive or inconclusive. Potency means the concentration at half of the fitted maximal effect.

SMILES	NPC1 prom act	FLuc counter	ELG1 genotoxic	SMN2 splice up	ELG1 DNA repair	Rab9 promoter act
O=C(N/N=C/c1ccc2ncccc2c1)c1cccc([N+](=O)[O-])c1	14%	3.4µM*	2%	.	0%	14%
COc1cccc(N2C(=O)C(CC(=O)Nc3ccc(Cl)cc3)N(Cc3ccc4c(c3)OCO4)C2=O)c1 (stereo not drawn)	.	-3%	.	8%	.	.
Cc1ccc(Nc2nc(/N=C/N(C)C)n[nH]2)cc1C	?	24µM*	6%	?	?	?
COc1ccc(Nc2ncc(C(=O)N3CCN(c4ccc(F)cc4)CC3)c3ccccc23)cc1	-3%	6%	-12%	-50%	21µM*	-7%
CCCCCCCC1=Cc2ccccc2C(C(C(C)=O)C(=O)OC)N1C(=O)OC (stereo not drawn)	.	.	.	2%[9.22 µM]	.	.
O=c1c(NCc2ccccc2Cl)nccn1-c1ccccc1	.	-7%	.	.	.	.
CC(C)Oc1ccc(C2CC(=O)N(c3cccc(C(=O)O)c3)C2=O)cc1 (stereo not drawn)	28%	17µM*	?	19%	?	3%
C/C(=N\Nc1nc2ccccc2[nH]1)c1ccc2c(c1)OCO2	14%	27µM*	-5%	0%	-7%	15%
Cc1nc2ccc(NS(=O)(=O)c3ccc(F)c(F)c3)cc2s1	-2%	0%	-1%	.	-11%	-11%
O=C(CSc1nnc(CNC(=O)c2ccccc2)n1-c1cccc(Cl)c1)Nc1ccccc1F	.	1%	.	18%	.	.
O=C(CN1CCCN(Cc2ccccc2F)S1(=O)=O)Nc1ccc(F)c(Cl)c1	.	-11%	.	.	.	.
COc1ccc(CCN(C)C(=O)CCc2nnc(-c3ccccc3)o2)cc1OC	4.5µM*	19µM*	?	.	?	3.2µM*
CCN(CC)c1ccc(/C=C2\C(=O)c3ccc(C(=O)O)cc3C2=O)cc1	1%	0.38µM*	?	-9%	?	-5%
CCN(CC)c1nc2c(S(=O)(=O)c3cccc(Cl)c3)nnn2c2ccsc12	.	-1%	.	.	.	.
Cc1ccc(C(=O)Cc2cc3ccccc3oc2=O)c(C)c1	1.4µM*	3µM*	?	.	?	0.79µM*
Cc1ccc(Nc2ccc(N3CCN(C(=O)c4cccc([N+](=O)[O-])c4)CC3)nn2)cc1	.	2%	.	.	.	.
Cc1cc(Cl)ccc1OCc1nc(-c2ccc(-n3cccc3)cc2)no1	.	-1%	.	-8%	.	.
O=C(NCCn1ccc2ccccc21)c1ccc(Cl)cc1	.	21µM*	.	13µM*	.	.
Fc1ccc(-n2nnc(-c3ccnc4ccccc34)n2)cc1	25%	2.1µM*	?	.	?	4µM*
COc1ccc(Nc2oc(-c3cccs3)nc2C#N)cc1	?	4.8µM*	?	?	?	3.2µM*
Oc1ccc(Br)cc1/C=N/Nc1ncc(-c2ccccc2)cn1	-16%	-4%	1%	-85%	-19%	-1%
CCOC(=O)C(=O)NCc1ccc(/C=C2/N=C(C)C(C(=O)OCC)=C2O)o1	0%	-8%	4%	.	16%	-13%
CC(=O)Nc1ccc2nc(NC(=O)COc3ccc(C)cc3)sc2c1	13%	-7%	7%	10%	20%	16%
COc1cc(SC)ccc1C(=O)Nc1ccc(C)cc1	?	1.9µM*	?	.	?	3.5µM*
CCN(CC(=O)Nc1ccc2c(c1)OCCO2)C(=O)/C=C/c1cccc(Br)c1	14%	15µM*	?	.	?	17%
SMILES	NPC1 prom act	FLuc counter	ELG1 genotoxic	SMN2 splice up	ELG1 DNA repair	Rab9 promoter act
O=C(CSC1=NCCS1)Nc1nc2ccccc2s1	29%	19µM*	9%	10%	?	?
Cc1ccc2nc(-c3ccc(NC(=O)Cc4cccs4)cc3)[nH]c2c1	2µM*	1.3µM*	?	2.5µM*	?	1µM*
Cc1ccc(-n2c(C)cc(/C=N/NC(=O)c3ccncc3)c2C)cc1C	-7%	8.5µM*	-1%	-22%	-9%	24%
CN1CCN(C(=O)CSc2nc3ccc(NC(=O)c4ccccc4F)cc3s2)CC1	17%	19µM*	2%	.	?	15%
O=C1c2ccccc2NC(c2ccc(-c3ccc(F)cc3)o2)N1O (stereo not drawn)	2.8µM*	?	?	.	?	2%
Cc1ccc2nc(/C(C#N)=N/O)[nH]c2c1	8%	13µM*	-4%	5%	22%	-9%
CCOC(=O)c1sc(NC(=O)CSc2nc3ccccc3s2)c(C(=O)OCC)c1C	5%	1%	6%	0%	?	0%
C=CCN=C1S/C(=C\c2ccc(N(C)C)cc2)C(=O)N1CC=C	18%	21µM*	6%	.	4%	?
Cc1ccc(Cl)cc1NC(=O)CCCN1C(=O)CCn2nc(-c3cn(C)c4ccccc34)cc21	.	-1%	.	.	.	.
N/C(=N\OC(=O)/C=C/c1ccccc1Cl)c1cccnc1	?	7.6µM*	21µM*	.	?	?
O=C(/C=C/c1ccccc1)NCCc1ccccc1	-4%	19µM*	21µM*	.	?	29%
Cc1cccc(N2CCN(c3ccc4cc(S(=O)(=O)N5CCC(C)CC5)ccc4n3)CC2)c1C	.	-1%	.	.	.	.
O=C(NCCc1ccc(F)cc1)c1ccncc1	3%	-3%	11%	.	24%	22%
O=C1C=CC(=O)C2=C1C1c3ccccc3C2c2ccccc21	.	.	.	-1%	.	.
O=S(=O)(Nc1ccc(N2CCOCC2)cc1)c1cc(Cl)ccc1Cl	-2%	-1%	6%	.	-6%	-6%
Cc1ccnc(NC(=O)CNC(=O)COc2ccccc2)c1	13%	19µM*	?	.	?	7%
O=C(CS(=O)(=O)c1ccccc1)c1cc2cc(F)ccc2oc1=O	12%	1.9µM*	3%	.	27%	-1%
Cc1ccccc1-c1nc(C(N)=O)c2c(n1)n(-c1ccc3c(c1)OCO3)c(=O)n2C	.	5%	.	11%	.	.
COc1ccc(Nc2nc(-c3ccccc3O)nc3ccccc23)cc1	-1%	-19%	-11%	.	?	-3%[1.84 µM]
Cc1ccc(Sc2c(C)nn(-c3ccccc3)c2OC(=O)CC(C)C)cc1	.	?	.	2%	.	.
Cc1cccc(-c2nnc(-c3cccc(NC(=O)Cc4cccs4)c3)o2)c1	2%	12µM*	0%	27%	?	-2%
O=C(NC(=S)Nc1cccc(S(=O)(=O)NC2=NCCC2)c1)c1cc(-c2ccco2)nc2ccccc12	-24%	19µM*	9%	.	?	-27%
